# Measurements taken from ChEMBL document CHEMBL3988442, “University of Dundee, Small-Polar-MMV Screening Library” (2021).
# About 960 (1.5%) of roughly 66,000 compounds showed an effect of 50% or more. The full list was thinned out, with strong results kept by preference.
# Test system: Trypanosoma brucei
# Assay: Trypanosoma brucei 72 hour study
# Type: functional, organism-based
# Design: scale not given: in the data most compounds retested in dose-response had high values
compound,measurement,setting,value
O=C(CCN1C[C@@H]2CC[C@H]1C2)N1CCN(c2cccc(Cl)c2)C(=O)C1,Percent Effect,"30.3 µM, […]",-18.65%
CN1CCN(C2COC3(CCN(c4ccc(C#N)cc4)CC3)C2)CC1.O=C(O)C(F)(F)F (stereo unspecified),Percent Effect,"30.3 µM, […]",-31.63%
O=C(Cn1ccnc1)N1CCCC(OCc2cccnc2)C1 (stereo unspecified),Percent Effect,"30 µM, 30.03 µM",-76.95%
NC(=O)CN1CCC(C(=O)N2CCCC(OCc3cccnc3)C2)CC1 (stereo unspecified),Percent Effect,"30 µM, 30.03 µM",52.75%
NC(=O)NCC(=O)N1CCCC(OCc2cccnc2)C1 (stereo unspecified),Percent Effect,"30 µM, 30.03 µM",-86.17%
CCC(NC(=O)CC1CCN(C(C)C)CC1)c1cn2cccnc2n1 (stereo unspecified),Percent Effect,"30 µM, 30.03 µM",-16.96%
CN1[C@@H](C(=O)NCC2CC2)C[C@@H]2CN(Cc3ccsc3)C[C@@H]21.O=C(O)C(F)(F)F.O=C(O)C(F)(F)F,Percent Effect,"30.3 µM, […]",-75.19%
O=C1c2cnc(N3CCOCC3)nc2CN1Cc1cccc(F)c1,Percent Effect,"30 µM, 30.03 µM",-25.27%
Cc1cc(OCCC(=O)NCc2ccc(F)cc2)nnc1C,Percent Effect,"30 µM, 30.03 µM",71.51%
Cc1cc(OCC(=O)NCc2ccc(F)cc2)nnc1C,Percent Effect,"30 µM, 30.03 µM",16.49%
Cc1cc(OCCC(=O)Nc2cccc(F)c2)nnc1C,Percent Effect,"30 µM, 30.03 µM",46.79%
Cc1noc(C)c1CN1CCC2(CC1)C(c1ccccc1)CC(=O)N2C.O=C(O)C(F)(F)F (stereo unspecified),Percent Effect,"30.3 µM, […]",-57.86%
COc1ccc(CC(=O)N2C[C@H]3CN(Cc4ccccn4)C[C@H]3C2)cc1.O=C(O)C(F)(F)F,Percent Effect,"30.3 µM, […]",-4.643%
CC(C)n1ccnc1CN1CCCN(C(=O)c2cccnc2O)CC1,Percent Effect,"30 µM, 30.03 µM",-16.49%
Cc1occc1C(=O)N1CCCN(Cc2nccn2C)CC1,Percent Effect,"30.3 µM, […]",4.115%
Cc1occc1C(=O)N1CCCN(Cc2nccn2C(C)C)CC1,Percent Effect,"30.3 µM, […]",53.23%
CCS(=O)(=O)N1Cc2[nH]nc(COCc3cccnc3)c2C1.O=C(O)C(F)(F)F,Percent Effect,"30.3 µM, […]",-37.05%
CCC(=O)N1CC[C@H]2[C@H](C[C@@H](Cn3cccn3)N2c2nccs2)C1.O=C(O)C(F)(F)F.O=C(O)C(F)(F)F,Percent Effect,"30.3 µM, […]",-3.444%
O=C(O)C(F)(F)F.O=C(O)C(F)(F)F.O=C(O)C(F)(F)F.c1cnn(C[C@@H]2C[C@@H]3CN(CC4CC4)CC[C@@H]3N2c2nccs2)c1,Percent Effect,"30.3 µM, […]",61.8%
CC(C)N1CC[C@H]2[C@H](C[C@@H](Cn3cccn3)N2c2nccs2)C1.O=C(O)C(F)(F)F.O=C(O)C(F)(F)F.O=C(O)C(F)(F)F,Percent Effect,"30.3 µM, […]",-34.12%
CC(=O)N1CCC2(CC1)C(=O)N(CC1CCN(C)CC1)c1ccccc12.O=C(O)C(F)(F)F,Percent Effect,"30.3 µM, […]",-5.968%
CCNc1cc2c(nn1)CCN(C(=O)c1cc3cc(C)ccc3o1)C2,Percent Effect,10 µM,-11.72%
same,Percent Effect,"30.3 µM, […]",30.23%
CCNc1cc2c(nn1)CCN(C(=O)c1cc3ccccc3o1)C2,Percent Effect,10 µM,-51.84%
same,Percent Effect,"30.3 µM, […]",2.809%
CCNc1cc2c(nn1)CCN(C(=O)c1cc3nc(C)ccc3o1)C2,Percent Effect,"30 µM, 30.03 µM",62.84%
